Laboratory results as given in PubChem BioAssay AID588692 (Broad Institute, 2011).
“And” between values parts separate entries of the source, which are not always exact repeats. Equal values may be shown once. The whole screen tested about 360,000 compounds, of which about 830 (0.23%) were called active.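 How the source made its calls: active means mean luciferase reporter signal, scaled so untreated is 0 and the glycosylation-blocking control 100, at or above a set limit in every replicate; inconclusive means mean reaches the limit but not every replicate does; inactive means mean below the limit.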 For the sample, actives were picked, then their nearest neighbours and some compounds at random.

Test: increase of ERlucT glycosylation luciferase signal, primary screen, N-linked glycosylation inhibitor project, D54 ERlucT cells, luminescence, set 2 (AID 588692);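 further: luciferase carries N-glycosylation sites so blocking glycosylation raises the light; 0% = median of neutral control wells and 100% = median of 100 nM tunicamycin wells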
Conditions: 24 h, at 12.5 µM, hits give high values, percent of 100 nM tunicamycin response

Reporter increase, inactive:
O=C1/C(=C\c2ccc(O)cc2)CCC1CNc1ccc(Cl)cc1 (stereo unspecified) 10.4%, COCCn1cnc2c1c(=O)n(CC(=O)NN)c(=O)n2Cc1ccccc1 -0.206%, CC1(C)Cc2c(cnn2-c2cccc(F)c2)C(NC(=O)c2cc[n+]([O-])cc2)C1 (stereo unspecified) 1.53%, CCCNC(=O)C1(C)CCCN(C(=O)c2oc3ccccc3c2C)C1 (stereo unspecified) -0.622%, O=C1[C@H]2[C@@H](c3ccc(Cl)cc3)N3C(=O)N(c4cccc(F)c4)C(=O)[C@@]3(Cc3ccccc3)[C@H]2C(=O)N1C1CCCCC1 -1.72%, C[C@H](CO)N1C[C@H](C)[C@H](CN(C)CC2CC2)Oc2ccc(NC(=O)CCN3CCOCC3)cc2C1=O 1.29%, CSc1ccc(/C=N/N2CCN(Cc3ccccc3Cl)CC2)cc1 2.53%, Cc1[nH]n(C(N)=S)c(=O)c1N=Nc1ccc(Cl)cc1Cl -0.0505%, N#Cc1ccc(C2=CC(=O)C[C@H](c3ccc(Cl)cc3)C2)cc1 1.89%, Cc1ccc2nc(-c3ccncc3)cc(C(=O)Nc3ccc(OC(F)F)cc3)c2c1 -8.25%, CCC1=C(OC(=O)N(CC)CC)N2C(=O)OC(=NCCc3c[nH]c4ccccc34)[C@]2(C)[C@H]2C1=CC[C@H]1C(=O)N(CC)C(=O)[C@H]12 -4.07%, COc1ccccc1C(=O)COC(=O)CSCC(=O)Nc1cc(C)on1 1.73%, CC/C(=N\NC(=O)c1c(C)nc2ccccn12)c1ccc(Cl)cc1 -0.008%, Cc1ccc(OCC(=O)Nc2ccc(N3CCN(C(=O)c4ccco4)CC3)cc2)c(C)c1 -5.46%, COc1ccc(-c2coc3c(C(=O)NC(C)C)cccc23)c(C)c1 -2.53%, OCc1ccc(-c2ccccc2)c(-c2ccccc2)c1 2.12%, CN(CCO)C(=O)c1nc[nH]c1C(=O)N(C)Cc1ccccc1 1.82%, COc1cccc(C(=O)N2CCC(n3nccc3NC(=O)C3CCOC3)CC2)c1 (stereo unspecified) 0.842%, CCCc1nc2ccccc2c(C(=O)OCc2nnc(-c3cc(OC)c(OC)c(OC)c3)o2)c1CC 1.91%, CCN(C(=O)c1cc([N+](=O)[O-])ccc1NCc1cccnc1)c1ccccc1 -2.09%, Fc1ccc2nc(-c3ccccc3)nc(SCc3nnc(-c4ccccc4)o3)c2c1 -4.84%, COc1cccc(CNC(=O)Cn2c(=O)oc3cc(S(=O)(=O)N4CCCCC4)ccc32)c1 -0.785%, C=CCC[C@@H](Cc1ccc(F)cc1)C(=O)OC[C@H](Cc1c[nH]c2ccccc12)NC(=O)[C@@H](CC=C)CC(=O)N(CCO)Cc1ccccc1 -0.357%, Cc1ccc(C)c(NC(=O)C2Cc3ccccc3CN2C(=O)OCc2ccccc2)c1 (stereo unspecified) -1.83%, COc1ccccc1CNC(=O)CNC(=O)c1cn(-c2ccccc2OC)c(=O)c2ccccc12 1.89%, CCOC(=O)C1CCCN(Cc2nc(N)nc(Nc3ccc(C)cc3)n2)C1 (stereo unspecified) 1.57%, Cc1ccc(NNC(=O)c2cccs2)cc1Cl 1.56%, CC(=O)NC(Cc1ccc(F)c(F)c1)C(=O)NC1CCN(c2nnnn2-c2ccccc2)CC1 (stereo unspecified) 0.485%, CCc1c(C)n([O-])c2c([n+]1=O)CCCCC2 2%, C/C(=N\NC(=O)OC(C)(C)C)c1ccc[nH]1 -4.4%, Cc1[nH]nc(-c2ccc(OCc3cnn(-c4ccccc4)c3)cc2O)c1Oc1ccc(Cl)cc1 -4.08%, CC1CCN(c2ccc(C(=O)NCc3ccc4c(c3)OCO4)cc2[N+](=O)[O-])CC1 -1.89%, COc1ccccc1-c1nnc2n1N=C(c1ccc(OC(F)F)c(OCC3CC3)c1)CS2 5.65%, O=C1[C@H]2[C@@H](c3ccc(F)cc3)N3C(=O)N(c4ccc(C(F)(F)F)cc4)C(=O)[C@@]3(Cc3ccccc3)[C@H]2C(=O)N1C1CCCCC1 -7.93%, COc1ccccc1CNC(=O)c1cc(-c2cc(F)ccc2OC)n[nH]1 0.448%, O=C(O)CSCC(=O)Nc1ccc(C(F)(F)F)cc1 1.33%, CCn1nc(C(=O)NNC(=O)C2CSC3(C)CCC(=O)N23)c2ccccc2c1=O (stereo unspecified) -0.092%, Cc1ccc(Nc2nc(CSc3nnc(-c4ccncc4)n3-c3ccccc3C)cs2)cc1 -2.15%, COCCCNC(=O)c1ccc(-c2c(C)noc2C)c2ccoc12 19.8%, CC(CNS(=O)(=O)c1ccc(Br)cc1)CN(C)C (stereo unspecified) 0.673%, COc1ccc(Cl)cc1NS(=O)(=O)c1cccc(C(=O)NC2CCC(O)CC2)c1 (stereo unspecified) -1%, CCN(CC)C(=O)CSc1nnc(-c2cnccn2)n1-c1ccc(C)cc1 1.32%, Cn1c(CCN2CCN(c3ccccn3)CC2)nc2cc(NS(=O)(=O)c3ccc(F)cc3)ccc21 -5.5%, COc1ccc2[nH]c3c(c2c1)CCN1C(=O)C(CC(=O)NCCc2ccccn2)C[C@H](C(=O)N2CCOCC2)[C@@]31C (stereo partly specified) 2.29%, O=C(NCC1CCCO1)C(C(=O)c1ccccc1)n1cc(Cl)ccc1=O (stereo unspecified) 1.12%, C/C(=N\OCC(=O)Nc1ccc(Br)cc1)c1cccs1 2.32%, CN(CCOc1ccc(CC2SC(=O)NC2=O)cc1)c1ccccn1 (stereo unspecified) 4.03% and 1.28%, O=C(CN1C(=O)NC2(CCc3ccccc32)C1=O)NC1CCCCC1 (stereo unspecified) 3.09%, CSc1cc(C)n(-c2ccccc2C)c(=S)c1C(C)=O -0.347%, O=c1c2cc(-c3ccccc3)sc2nc2n1N=C(c1cccs1)CS2 -9.8%, CC(C)(C)N1C(=O)[C@H]2[C@@H](c3ccc(Br)cc3)N3C(=O)N(c4cccc(Cl)c4)C(=O)[C@@]3(C)[C@H]2C1=O -3.13%, CC(Sc1nncs1)C(=O)NCc1ccc2c(c1)OCO2 (stereo unspecified) -1.14%, CC(C)CC1C(=O)N(Cc2cn(CC3CCCCC3)nn2)CCS(=O)(=O)N1Cc1ccc(-c2ccc(Cl)cc2)cc1 (stereo unspecified) -5.63%, COCCNc1ncnc2c1ncn2[C@H]1CN(Cc2ccc(OC)cc2)C[C@@H](CO)O1 0.218%, NNC(=O)CNC(c1ccccc1)c1cc(Cl)ccc1NC(=O)c1ccccc1 (stereo unspecified) -3.39%, O=C(CCNS(=O)(=O)c1ccccc1)NCCSc1ccc(Br)cc1 2.32%, CC(=O)c1ccc(S(=O)(=O)NC2CC(=O)N(c3ccc4c(c3)OCCO4)C2)cc1 (stereo unspecified) 0.667%, O=C(Cc1ccc([N+](=O)[O-])cc1)NCCc1ccc2c(c1)OCO2 -0.789%, C[C@@H]1C[C@@H]2O[C@H]2/C=C\C=C\C(=O)Cc2c(Cl)c(O)cc(O)c2C(=O)O1 -14.3%, O=C(c1ccccc1)C(Cn1cncn1)C(Sc1ccccc1)c1ccccc1 (stereo unspecified) -3.83%, Cc1cc(C)c2c(=O)n3c(nc2c1)C(CC(C)C)NC(=O)c1cc2ccccc2cc1-3 (stereo unspecified) -7.33%, CC(C)OCCCNC(=S)N1CCC(C(=O)c2ccc3c(c2)OCCO3)CC1 -1.26%, CN(C(=O)CSc1nnc(-c2ccc3c(c2)OCO3)o1)C1CCS(=O)(=O)C1 (stereo unspecified) 1%, O=C(Nc1ccc(Cl)cc1)C1Cc2c(-c3ccc4c(c3)OCO4)ccnc2O1 (stereo unspecified) 1.69%, Cc1ccc(C)c(NC(=O)CCC(=O)N/N=C2/CC(=O)CC(C)(C)C2)c1 0.203%, CCCNC(=O)C1(C)CCN(Cc2ccc(Cl)c(Cl)c2)C1 (stereo unspecified) 0.635%, Cc1ccc(S(=O)(=O)N2CCOCC2)cc1NC(=O)c1ccncc1 0.492%, Cc1ccc(S(=O)(=O)NN=C2CC(C)(C)CC(=O)C2(C)C)cc1 -0.913%, COc1ccc(C(=O)NCC(c2ccco2)N2CCc3ccccc32)cc1OC (stereo unspecified) 2.39%, COc1cc(N/C=C2\CC(=O)NC(C)=C2C#N)cc(OC)c1OC 0.911%, O=C(NCCCn1ccnc1)c1cc(Br)c(Br)s1 -1.37%, O=C1C(C=NCC2CCCO2)=C(O)c2ccccc21 (stereo unspecified) -4.51%, COCCn1c(SCC(=O)N2CCCCCC2)nc2c(c1=O)SCC2 2.05%, NC(=O)CC(NC(=O)Cc1cccc2ccccc12)c1ccc(NCc2cc(F)ccc2F)c([N+](=O)[O-])c1 (stereo unspecified) 16%, CC[C@H](C)C(=O)N[C@H]1CCCN1C(=O)/C=C/c1ccccc1 -0.751%, O=c1ccc2cc(S(=O)(=O)NCCCc3ccccc3)ccc2[nH]1 -0.159%, Cc1ccc(C(=O)NCC(c2cccs2)N(C)C)cc1S(=O)(=O)N1CCOCC1 (stereo unspecified) 0.45%, O=C(Cn1cnc2ccccc21)Nc1ccccc1-c1ccccc1 0.271%, COc1ccc(N2CCN(S(=O)(=O)c3cc4c5c(c3)C(C)C(=O)N5CCC4)CC2)cc1 (stereo unspecified) -1.71%, CC(=O)Nc1ccc2nc(NC(=O)CS(=O)(=O)c3ccc(F)cc3)sc2c1 1.57%, COc1cc(OC)c2c(-c3cccc(-c4cccc(N)c4)c3)cc(=O)oc2c1 4.55%, CC(C)(Oc1ccc(C2CC2(Cl)Cl)cc1)C(=O)O (stereo unspecified) 4.07%

Reporter increase, active:
CC(C)CCNC(=O)Cn1c(=O)oc2cc(S(=O)(=O)N3CC(C)CC(C)C3)ccc21 (stereo unspecified) 114%, C=CCN(CC=C)S(=O)(=O)c1ccc(C(=O)Nc2nc3c(s2)CCc2ccccc2-3)cc1 55.6%, CN(C)c1ccc(/C=C/C(=O)c2ccc(C(C)(C)C)cc2)cc1[N+](=O)[O-] 32.9%, CNC(=O)c1cccc2nc3ccccc3nc12 39.1%, Nc1ccc(C(=O)Nc2ccccc2N)cc1 69.6%, NC(=O)CC(NC(=O)Cc1ccc(Br)cc1)c1ccc(NC2CC3CCC2C3)c([N+](=O)[O-])c1 (stereo unspecified) 43%, Cc1ccc(OCC(=O)Nc2ccc(NC(=O)c3cccs3)cc2)c(C)c1 79.9%, O=C(CCl)Nc1ccc(Sc2ccc(NC(=O)CCl)cc2)cc1 41%, Cc1cc(C)c2nc3nc(C)cc(C)c3c(N)c2c1 79%, Cc1ccc(Nc2nc(N)nc(CN3CCN(Cc4ccccc4)CC3)n2)cc1Cl 49%, COC(=O)c1ccc(C(=O)NC2CC(C)(C)Cc3c2cnn3-c2ccc(F)cc2)nc1 (stereo unspecified) 26.7%, O=C(NCc1ccc2c(c1)OCO2)c1cc([N+](=O)[O-])ccc1N1CCOCC1 25.7%, O=C(COC(=O)Cn1cnc2ccccc21)Nc1cccc2c1C(=O)c1ccccc1C2=O 103%, CCCC(=O)Nc1nc2ccc(NC(=O)c3c(F)c(F)c(OC)c(F)c3F)cc2s1 45.8%
